± gives the standard deviation.
How the values were obtained:
[1] = test system: MILI (PIWIL2) piRISC loaded with L1MC piRNA (26 nt); test: pre-steady-state target cleavage rate (min^-1); guide: L1MC piRNA 5'p-UAACUAAAUACUAUGCAAGCUGUAGG; higher = faster piRNA-guided slicing of the target;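 also: 1 nM active piRISC with 0.1 nM target library at 33 °C single turnover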
In short: (§1)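 In this Cleave-'n-Seq assay, uncleaved targets were sequenced and normalised to depth and to weakly complementary targets. They came from a transcribed, DNA-blocked target RNA library […] mixed with 1 nM active affinity-purified piRISC carrying one synthetic guide, with or without 500 nM GTSF1 partner protein, in HEPES–potassium acetate buffer at 33 °C for 0–8 or 0–960 min. After three trials were pooled and k3 was capped at 0.0001 min^-1, the pre-steady-state cleavage rate was obtained from a burst-and-steady-state fit.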

[2] = test system: EfPiwi piRISC loaded with L1MC piRNA (26 nt); test: pre-steady-state target cleavage rate (min^-1); auxiliary factor: 500 nM Ephydatia muelleri Gtsf1; guide: L1MC piRNA 5'p-UAACUAAAUACUAUGCAAGCUGUAGG; MIWI and MILI are mouse PIWI proteins and EfPiwi is from a freshwater sponge; tags in brackets are library labels; higher = faster piRNA-guided slicing of the target
In short: as §1

[3] = auxiliary factor: 500 nM mouse GTSF1
[4] = auxiliary factor: none (no GTSF1)

Sequence	pre-steady-state target cleavage rate [1, 3]	pre-steady-state target cleavage rate [1, 4]	pre-steady-state target cleavage rate [2]
UCCUGCUACUGCUUGCAUAGUAUUAAGUUA	0.151 ± 0.02	0.00322 ± 0.0028	0.00584 ± 0.0021
UCCUGCUACAGCUUGCUUAGUUUUUAGUUA	0.0712 ± 0.011	0.00366 ± 0.0015	0.0055 ± 0.0019
UCCUCCUACUCGUUGCAUAGUAUUUAGUUA	0.211 ± 0.018	0.00864 ± 0.002	0.101 ± 0.025
UCCUGCUACAGCUUGCUUAGUAAUUAGUUA	0.18 ± 0.018	0.00332 ± 0.0026	0.0139 ± 0.0051
UCCUGGAUGUGCUUAGCAUAGUAUUUAGUUA	0.124 ± 0.015	0.00625 ± 0.0028	0.00497 ± 0.0028
UCCUCCAACAGCUUGCAUAGUAUUUAGUUA	0.329 ± 0.017	0.00861 ± 0.0027	0.113 ± 0.032
UCCUGGAACAGCUUCAUAGUAUUUAGUUA	0.252 ± 0.015	0.00361 ± 0.0026	0.0107 ± 0.0034
UCCUGGAUCAGCUUGCAUAGUAUUUAGUGA	0.237 ± 0.021	0.006 ± 0.0028	0.0182 ± 0.0068
UCCUGCUACAGCUGGCAUAGUAUUUAGUUA	0.293 ± 0.019	0.00759 ± 0.0024	0.00937 ± 0.0024
UCCUGGAUCAGCUUGCAUAGUAUUUCGUUA	0.147 ± 0.034	0.00354 ± 0.0024	0.00263 ± 0.002
UCCUCCUACAGCUUGCUAAGUAUUUAGUUA	0.17 ± 0.012	0.00586 ± 0.0019	0.00593 ± 0.0039
UCCUGGAUGUCGUUUGCAUAGUAUUUAGUUA	0.13 ± 0.013	0.00976 ± 0.0036	0.0445 ± 0.013
UCCUGGAGCAGCUUGCAUAGUAUUUAGUUA	0.333 ± 0.021	0.0118 ± 0.0032	0.101 ± 0.024
UCCUCCUACAGCUUGCAUAGUAUUUAGUAUA	0.258 ± 0.028	0.00757 ± 0.0027	0.00856 ± 0.0035
UCCUGGAUGAGGCUUGCAUAGUAUUUAGUUA	0.186 ± 0.018	0.0125 ± 0.0036	0.0185 ± 0.0065
UCCUCCUAGUGCUUGCAUAGUAUUUAGUUA	0.164 ± 0.018	0.00418 ± 0.0018	0.00928 ± 0.0031
UCCUCCUACACCUAGCAUAGUAUUUAGUUA	0.205 ± 0.027	0.0056 ± 0.0018	0.00718 ± 0.0027
UCCUGCUACAAGCUUGCAUAGUAUUUAGUUA	0.157 ± 0.015	0.00805 ± 0.002	0.00475 ± 0.0013
UCCUGGAUCAGCUUGUAUAGUAUUUAGUUA	0.301 ± 0.015	0.0104 ± 0.0028	0.104 ± 0.021
UCCUGGUACAGCAUGCAUAGUAUUAAGUUA	0.292 ± 0.06	0.0046 ± 0.003	0.00442 ± 0.002
UCCUCCUUCAGCUUGCAUAGUAUUAAGUUA	0.155 ± 0.022	0.00246 ± 0.0023	0.00716 ± 0.0031
UCCUCCUACAGCUUGGAUUGUAUUUAGUUA	0.165 ± 0.015	0.00457 ± 0.002	0.0225 ± 0.0082
UCCUCCUACAGCUUGCAUAGUAUAUUAGUUA	0.282 ± 0.019	0.00588 ± 0.0024	0.0567 ± 0.019
UCCUCCUAGAGCUUGCAUAGUAUUUAGUUA	0.232 ± 0.019	0.00656 ± 0.0021	0.0186 ± 0.0054

Sequence	pre-steady-state target cleavage rate [1, 3]	pre-steady-state target cleavage rate [1, 4]	pre-steady-state target cleavage rate [2]
UCCUCCACAGCUUGCAUAGUAUUUAGUUA	0.248 ± 0.014	0.00686 ± 0.0018	0.0564 ± 0.018
UCCUCCUACAGCUUGCAUAGUAUUUACUUA	0.206 ± 0.039	0.00429 ± 0.0025	0.0042 ± 0.0034
UCCUGGAUGAGCAUGCAUAGUAUUUAGUUA	0.199 ± 0.016	0.00939 ± 0.0029	0.0207 ± 0.0065
UCCUCCUACAGGUUGCAUUGUAUUUAGUUA	0.152 ± 0.012	0.00725 ± 0.0019	0.0124 ± 0.0028
UCCUGCUUCAGCUUGCAUUGUAUUUAGUUA	0.218 ± 0.013	0.0103 ± 0.0023	0.0233 ± 0.0065
UCCUGGAUCAGAUUGCAUAGUAUUUAGUUA	0.205 ± 0.013	0.00667 ± 0.002	0.0613 ± 0.011
UCCUGGAUGUCCUUGCAUAGUAUUUUAGUUA	0.107 ± 0.017	0.0134 ± 0.0036	0.00287 ± 0.0028
UCCUGGAUGUCCUGGCAUAGUAUUUAGUUA	0.066 ± 0.013	0.00414 ± 0.0026	0.0055 ± 0.0047
UCCUGGAUCAGCUUCGCAUAGUAUUUAGUUA	0.309 ± 0.02	0.00591 ± 0.0024	0.0389 ± 0.009
UCCUGGUACAGCUUGCAUAGUAUUUAGUGA	0.129 ± 0.021	0.00389 ± 0.0025	0.00447 ± 0.0018
UCCUGGAUGUCCUUGCAUAGUGUUUAGUUA	0.0572 ± 0.012	0.00445 ± 0.0025	0.00951 ± 0.0035
UCCUGGAAGAGCUUGCAUAGUAUUUUGUUA	0.21 ± 0.037	0.00584 ± 0.0025	0.00497 ± 0.0026
UCCUGGAUCAGGUUGCAUAGUAUUUUGUUA	0.101 ± 0.015	0.00364 ± 0.0028	0.00406 ± 0.0022
UCCUGGAAGAGCUUGCAUAGUAUUUAGAUA	0.182 ± 0.034	0.00463 ± 0.0025	0.00519 ± 0.0023
UCCUGGAACAGCUUGCAUAGUAUUGUAGUUA	0.151 ± 0.02	0.00351 ± 0.0026	0.00741 ± 0.0027
UCCUGGAACAGCCUGCAUAGUAUUUAGUUA	0.247 ± 0.012	0.00896 ± 0.0029	0.0144 ± 0.0045
UCCUCCCUACAGCUUGCAUAGUAUUUAGUUA	0.303 ± 0.02	0.0107 ± 0.0027	0.0606 ± 0.017
UCCUCCUAAAGCUUGCAUAGUAUUUAGUUA	0.157 ± 0.019	0.00372 ± 0.0021	0.00604 ± 0.0023
UCCUCCUACAGCUUGCCUAGUAUUUAGUUA	0.253 ± 0.022	0.00736 ± 0.002	0.0514 ± 0.014
UCCUCCUACAGCUUGGAAAGUAUUUAGUUA	0.141 ± 0.014	0.00715 ± 0.0023	0.0615 ± 0.013
UCCUGGAUCAGCGUUGCAUAGUAUUUAGUUA	0.212 ± 0.016	0.00789 ± 0.0028	0.021 ± 0.0057
UCCUGGAUCAGCUUGCAUAGUAUUUAGUUG [g2:g22:cont:t1G]	0.285 ± 0.018	0.00983 ± 0.0019	0.0209 ± 0.0054
UCCUGGAUCAGCUUGCAUAGUAUUUAGAAA	0.138 ± 0.022	0.00292 ± 0.0023	0.00346 ± 0.0016
UCCUGGUACGGCUUGCAUAGUAUUUAGUUA	0.195 ± 0.03	0.0133 ± 0.0047	0.00921 ± 0.0043

Sequence	pre-steady-state target cleavage rate [1, 3]	pre-steady-state target cleavage rate [1, 4]	pre-steady-state target cleavage rate [2]
UCCUGGUACAGCUUGCUUACUAUUUAGUUA	0.0679 ± 0.012	0.00375 ± 0.0027	0.00704 ± 0.0031
UCCUGCUAGAGCUUGCAUAGUAUAUAGUUA	0.176 ± 0.02	0.00268 ± 0.0026	0.00471 ± 0.0017
UCCUCCUACAGCAUGCAAAGUAUUUAGUUA	0.161 ± 0.015	0.00732 ± 0.0021	0.0492 ± 0.017
UCCUCGUACAGCUUGCAUAGUAUUAAGUUA	0.214 ± 0.022	0.00547 ± 0.0019	0.00547 ± 0.0018
UCCUGGUACAGCUUGCAUAGUAUCUAGUUA	0.156 ± 0.029	0.00431 ± 0.0025	0.004 ± 0.0021
UCCUGCAACUGCUUGCAUAGUAUUUAGUUA	0.322 ± 0.025	0.00581 ± 0.0026	0.0198 ± 0.0044
UCCUGCUACAGCUUGCAUAGUAUUUGAGUUA	0.135 ± 0.02	0.00331 ± 0.0024	0.0068 ± 0.0022
UCCUGGAUGUCCGUGCAUAGUAUUUAGUUA	0.0403 ± 0.011	0.00675 ± 0.0027	0.00483 ± 0.0024
UCCUGGAUGUGCUUGCAUAGUAUUUAAGUUA	0.158 ± 0.018	0.00961 ± 0.0032	0.0404 ± 0.015
UCCUGCUACAGCUUCGAUAGUAUUUAGUUA	0.253 ± 0.02	0.00716 ± 0.002	0.00756 ± 0.0026
UCCUGGAUGUGCAAGCAUAGUAUUUAGUUA	0.055 ± 0.012	0.00481 ± 0.0026	0.00427 ± 0.0022
UCCUGCUAGAGCUAGCAUAGUAUUUAGUUA	0.237 ± 0.031	0.00417 ± 0.0027	0.00618 ± 0.0016
UCCUCCAUCAGCUUGCAUAGUAUUUAGUUA	0.248 ± 0.018	0.00673 ± 0.002	0.0155 ± 0.005
UCCUCCUACAGGUUGGAUAGUAUUUAGUUA	0.205 ± 0.012	0.00699 ± 0.0018	0.0118 ± 0.0028
UCCUGCUACAGCUUGCCUAGUAUUUAGUUA	0.222 ± 0.015	0.0074 ± 0.0022	0.00702 ± 0.0018
UCCUCCUACAAGCUUGCAUAGUAUUUAGUUA	0.222 ± 0.016	0.00894 ± 0.0024	0.0104 ± 0.0039
UCCUGGUUCAGCUUGCUUAGUAUUUAGUUA	0.199 ± 0.017	0.0104 ± 0.003	0.0145 ± 0.0054
UCCUGCUACAGCUAGCAUACUAUUUAGUUA	0.112 ± 0.018	0.0037 ± 0.0024	0.0063 ± 0.0019
UCCUGGAACAGCUUGCAUAGUAUUUAGUUC [g2:g23:cont:t1C]	0.191 ± 0.024	0.00602 ± 0.0018	0.00959 ± 0.0037
UCCUGGUACACCUAGCAUAGUAUUUAGUUA	0.201 ± 0.044	0.00696 ± 0.0032	0.00319 ± 0.0029
UCCUCCUACAGCUUGCAUAGUAUUUAGUUC [g2:g26:cont:t1C]	0.283 ± 0.016	0.0143 ± 0.0047	0.146 ± 0.035
UCCUGCUGACAGCUUGCAUAGUAUUUAGUUA	0.327 ± 0.025	0.00993 ± 0.0029	0.0486 ± 0.013

Source: the supplement of paper PMC10338343
